In PubChem BioAssay (NCATS):
Inconclusive results are not listed. Active and inactive are the calls of the source. Unless noted, calls come from the whole dose curve; as a rule, active = well fitted curve in either direction with a large enough effect (not every such curve was filed as active); inconclusive = small, poorly fitted or top-dose-only effect, or another doubt; inactive = flat fitted curve, though single readings scatter.

Experiments:
[1] = molecular target: Lysosomal acid glucosylceramidase (Homo sapiens) (UniProt P04062); assay: Glucocerebrosidase-p2 (AID 348; in the data active = potency below about 10 µM; note: potency is the fitted concentration of half-maximal effect); settings: purified GBA, blue fluorogenic substrate, 40 min
Lysosomal acid glucosylceramidase (Homo sapiens), sequence (P04062 whole entry, looked up): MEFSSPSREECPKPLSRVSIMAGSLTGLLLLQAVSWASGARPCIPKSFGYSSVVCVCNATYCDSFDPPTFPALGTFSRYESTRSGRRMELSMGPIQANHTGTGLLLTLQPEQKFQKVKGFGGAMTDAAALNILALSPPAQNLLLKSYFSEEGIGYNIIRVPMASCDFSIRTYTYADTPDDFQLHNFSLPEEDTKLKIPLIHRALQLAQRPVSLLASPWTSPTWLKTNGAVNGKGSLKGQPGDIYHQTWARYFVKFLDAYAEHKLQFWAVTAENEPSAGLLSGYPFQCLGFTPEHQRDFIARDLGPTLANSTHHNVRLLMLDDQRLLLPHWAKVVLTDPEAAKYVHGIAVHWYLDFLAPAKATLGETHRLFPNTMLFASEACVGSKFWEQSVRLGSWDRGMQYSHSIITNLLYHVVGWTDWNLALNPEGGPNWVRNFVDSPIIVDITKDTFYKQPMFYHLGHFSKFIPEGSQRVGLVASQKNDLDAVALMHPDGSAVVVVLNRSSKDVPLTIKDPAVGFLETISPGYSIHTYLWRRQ
Procedure, shortened: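 Normal human glucocerebrosidase (0.2 nM) with blue fluorogenic substrate (80 uM final) in citrate/phosphate pH 5.9 with 10mM sodium taurocholate, 0.01% tween-20; 40 min RT, NaOH/glycine stop; fluorescence Ex 365/Em 440; AC50 from a titration from 0.6 nM upwards.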

[2] = AP1 Signaling Pathway (AID 357); settings: ME-180 AP-1-bla reporter, EGF-induced, beta-lactamase ratio, 5 h; at 7.69 µM (top of the series) unless noted;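 note: ME-180 reporter cells stimulated with EGF at its EC50 level; % is set by controls: 0 for no effect and ±100 for the full control effect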
Procedure, shortened: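 Titration-series screen for positive or negative modulators of EC50 EGF-induced signaling in ME-180 cells carrying an AP-1-driven beta-lactamase reporter. After 5 hours at 37 degrees Celsius, CCF4 460nm/530nm emission ratio gave %Activity; AC50 values derived.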

[3] = NFAT Signaling Pathway (AID 444); settings: Jurkat NFAT-bla M1, carbachol, beta-lactamase ratio, 5 h; at 7.69 µM (top of the series) unless noted;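 note: carbachol stimulus at about its EC50 of 1 µM final; % is set by controls: 0 for no effect and ±100 for the full control effect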
Procedure, shortened: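 Read-out: CCF4 FRET ratio (460 nm/530 nm) after 1 h RT dye loading, used for %activity and AC50 from titration series. Cells: Jurkat NFAT-β-lactamase/M1 line, treated with compound plus 1 uM carbachol for 5 h, 37 °C.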

[4] = Stat Signaling Pathway (AID 446); settings: ME-180 SIE beta-lactamase reporter, IL-6 stimulated, 5 h; at 7.69 µM (top of the series) unless noted;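 note: ME-180 cervical cancer cells given 40 pM IL-6 alongside compound; SIE-controlled beta-lactamase reporter measured as 460/530 nm FRET emission ratio; % is set by controls: 0 for no effect and ±100 for the full control effect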
Procedure, shortened: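 FRET read-out (405 nm excitation, 460/530 nm emission) of a beta-lactamase reporter under a STAT-inducible element in ME-180 cervical carcinoma cells. Cells with compound receive 40 pM IL-6 for 5 h. Values are normalised to AC90 stimulation and AC90 JAK-inhibitor controls.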

[5] = molecular target: Glucocorticoid receptor (Homo sapiens) (UniProt P04150); assay: GR-GFP Redistribution (AID 450;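 active = compounds whose dose series gives a full or clear partial fitted curve of increased nuclear translocation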; note: potency is the fitted concentration of half-maximal effect); settings: U2OS GR-GFP nuclear translocation, laser cytometry, 2 h
Glucocorticoid receptor (Homo sapiens), sequence (P04150 whole entry, looked up, the tested form may be a part): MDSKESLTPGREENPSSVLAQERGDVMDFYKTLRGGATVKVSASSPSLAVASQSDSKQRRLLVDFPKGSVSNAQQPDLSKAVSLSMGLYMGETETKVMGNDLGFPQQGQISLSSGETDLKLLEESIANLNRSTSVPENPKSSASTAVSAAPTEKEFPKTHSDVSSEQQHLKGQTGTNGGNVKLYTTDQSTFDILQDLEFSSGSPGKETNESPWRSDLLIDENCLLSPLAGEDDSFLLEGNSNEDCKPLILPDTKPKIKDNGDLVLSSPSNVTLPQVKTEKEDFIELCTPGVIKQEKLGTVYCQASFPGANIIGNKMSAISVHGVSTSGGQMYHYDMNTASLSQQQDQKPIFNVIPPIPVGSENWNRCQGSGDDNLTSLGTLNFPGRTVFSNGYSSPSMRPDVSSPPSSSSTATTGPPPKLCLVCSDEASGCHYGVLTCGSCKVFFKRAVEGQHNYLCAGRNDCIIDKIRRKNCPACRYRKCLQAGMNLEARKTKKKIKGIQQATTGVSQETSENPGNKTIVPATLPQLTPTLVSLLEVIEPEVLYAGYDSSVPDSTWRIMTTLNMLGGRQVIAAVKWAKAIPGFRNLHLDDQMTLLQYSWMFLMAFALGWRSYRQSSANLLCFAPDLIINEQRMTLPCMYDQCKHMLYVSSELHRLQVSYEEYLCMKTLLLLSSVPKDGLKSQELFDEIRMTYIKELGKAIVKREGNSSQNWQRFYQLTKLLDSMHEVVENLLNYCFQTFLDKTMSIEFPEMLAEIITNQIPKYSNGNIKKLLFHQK

[6] = molecular target: Glucocorticoid receptor (Homo sapiens) (UniProt P04150); assay: GR-EFC Redistribution (AID 451; calls by dose curve; note: potency is the fitted concentration of half-maximal effect); settings: CHO-K1 GR-EFC translocation, beta-gal luminescence, 2 h
Procedure, shortened: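 Translocation of GR-ED fusion to nuclear EA restores b-gal, read by luminescence after 1 h room-temperature detection. Engineered CHO-K1 biosensor cells, 1,000/well, exposed 2 h at 37 C to titrations up to 46 uM final.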

[7] = molecular target: 3',5'-cyclic-AMP phosphodiesterase 4B (Homo sapiens) (UniProt Q07343); assay: qHTS Assay for Inhibitors of PDE-IV (AID 607; active = well fitted activation curve with a large enough effect in the main read-out, with a control signal flat, not every such curve was filed as active; note: % of control where 0% means no effect); settings: HEK293 ACTOne CNG channel cells, membrane potential fluorescence; series mostly up to 22.9 µM
3',5'-cyclic-AMP phosphodiesterase 4B (Homo sapiens), sequence (Q07343 whole entry, looked up): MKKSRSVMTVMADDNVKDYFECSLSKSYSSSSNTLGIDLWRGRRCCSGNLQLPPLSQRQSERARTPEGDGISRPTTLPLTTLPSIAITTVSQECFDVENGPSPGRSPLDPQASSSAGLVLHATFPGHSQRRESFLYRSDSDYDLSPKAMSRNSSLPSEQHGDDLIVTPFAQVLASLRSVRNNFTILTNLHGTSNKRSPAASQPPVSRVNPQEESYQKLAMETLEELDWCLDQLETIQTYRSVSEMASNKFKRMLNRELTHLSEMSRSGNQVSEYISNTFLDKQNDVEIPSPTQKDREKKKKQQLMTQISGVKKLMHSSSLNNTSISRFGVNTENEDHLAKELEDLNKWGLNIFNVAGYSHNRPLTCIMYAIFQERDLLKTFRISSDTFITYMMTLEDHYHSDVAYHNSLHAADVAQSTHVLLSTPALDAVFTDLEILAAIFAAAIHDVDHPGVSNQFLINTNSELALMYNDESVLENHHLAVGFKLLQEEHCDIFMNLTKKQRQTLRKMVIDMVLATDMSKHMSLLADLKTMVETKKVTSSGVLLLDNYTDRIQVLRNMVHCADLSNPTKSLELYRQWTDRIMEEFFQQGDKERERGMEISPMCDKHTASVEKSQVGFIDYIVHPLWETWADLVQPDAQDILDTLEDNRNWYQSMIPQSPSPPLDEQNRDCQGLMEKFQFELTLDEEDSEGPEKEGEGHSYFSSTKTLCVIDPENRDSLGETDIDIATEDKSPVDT
Procedure, shortened: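 Cell-based read-out of cAMP via a modified cyclic nucleotide-gated channel and membrane potential dye (535/590 nm) in HEK293 cells expressing PDE4 endogenously. Compounds tested up to 22.9 uM final; 100 uM RO 20-1724 reference.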

[8] = molecular target: Mitogen-activated protein kinase 10 (Mus musculus) (UniProt Q61831); assay: JNK3 AlphaScreen Assay (AID 530); settings: JNK3 lysate, c-Jun phosphorylation; series mostly up to 11.4 µM;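 note: kinase came from lysate of stimulated human HepG2 cells; signal reports phosphorylation of biotinylated GST-cJun 1-79 at Ser73 with 10 µM ATP; % is set by controls: 0 for no effect and ±100 for the full control effect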
Procedure, shortened: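 qHTS titrations with 15 min compound pre-incubation before adding ATP (10 uM final). Read-out: AlphaScreen of Ser73-phosphorylated biotin-GST-cJun using HepG2 lysate JNK3 activated by IL-1β and TNFα.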

[9] = molecular target: Cytochrome P450 3A4 (Homo sapiens) (UniProt P08684); assay: qHTS Assay for Activators of Cytochrome P450 3A4 (AID 885; active = well fitted curve in the direction sought with a large enough effect; an effect the other way counts as inactive or inconclusive; note: nearly all actives have a fitted effect of over 65% in size); settings: recombinant CYP3A4, Luciferin-PPXE luminescence, 60 min; series mostly up to 11.4 µM
Cytochrome P450 3A4 (Homo sapiens), sequence (P08684 whole entry, looked up): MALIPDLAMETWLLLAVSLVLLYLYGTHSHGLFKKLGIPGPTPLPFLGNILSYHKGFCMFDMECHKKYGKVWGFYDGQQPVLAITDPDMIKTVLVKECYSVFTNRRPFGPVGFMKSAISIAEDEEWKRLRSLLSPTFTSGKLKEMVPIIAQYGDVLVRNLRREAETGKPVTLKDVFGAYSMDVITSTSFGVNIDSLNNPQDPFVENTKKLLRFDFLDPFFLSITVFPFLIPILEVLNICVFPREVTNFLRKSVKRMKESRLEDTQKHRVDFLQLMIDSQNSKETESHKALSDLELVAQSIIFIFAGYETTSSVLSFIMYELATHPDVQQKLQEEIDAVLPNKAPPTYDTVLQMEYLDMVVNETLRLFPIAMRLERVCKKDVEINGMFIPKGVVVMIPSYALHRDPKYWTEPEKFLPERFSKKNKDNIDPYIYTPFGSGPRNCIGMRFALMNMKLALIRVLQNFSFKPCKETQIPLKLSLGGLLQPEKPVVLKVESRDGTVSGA
Procedure, shortened: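 Luminescent readout of luciferin formed from 25 uM Luciferin-PPXE (KM level) by 20 nM CYP3A4 in 200 mM KPO4, with 60 min NADPH-driven reaction at room temperature after 10 min compound exposure. Ketoconazole (57 uM) defined 100% inhibition.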

[10] = molecular target: Cytochrome P450 2C9 (Homo sapiens) (UniProt P11712); assay: qHTS Assay for Inhibitors and Substrates of Cytochrome P450 2C9 (AID 883; active = well fitted curve in the direction sought with a large enough effect; an effect the other way counts as inactive or inconclusive; note: % is set by controls: 0 for no effect and ±100 for the full control effect; nearly all actives have a fitted effect of over 60% in size); settings: recombinant CYP2C9, luciferin-H luminescence, 60 min; series mostly up to 11.4 µM
Cytochrome P450 2C9 (Homo sapiens), sequence (P11712 whole entry, looked up): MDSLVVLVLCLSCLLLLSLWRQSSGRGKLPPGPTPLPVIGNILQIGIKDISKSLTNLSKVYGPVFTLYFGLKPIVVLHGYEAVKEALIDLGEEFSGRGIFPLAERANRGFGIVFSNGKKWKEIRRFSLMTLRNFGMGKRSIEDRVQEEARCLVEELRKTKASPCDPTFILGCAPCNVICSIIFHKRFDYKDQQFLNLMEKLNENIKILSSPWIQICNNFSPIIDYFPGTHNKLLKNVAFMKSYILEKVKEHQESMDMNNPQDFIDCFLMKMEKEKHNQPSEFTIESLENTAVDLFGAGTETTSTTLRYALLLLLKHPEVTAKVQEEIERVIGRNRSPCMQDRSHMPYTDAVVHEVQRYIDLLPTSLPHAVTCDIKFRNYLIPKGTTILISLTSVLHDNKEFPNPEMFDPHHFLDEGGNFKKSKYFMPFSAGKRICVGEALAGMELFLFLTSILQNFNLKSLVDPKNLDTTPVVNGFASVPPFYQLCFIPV
Procedure, shortened: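 Inhibition of CYP2C9 is scored as loss of luminescence, with 57uM sulphaphenazole defining 100% inhibition. Substrate Luciferin-H is used at 100uM, equal to its KM; enzyme at 10nM in 25mM KPO4, 60 min at 37C with NADPH regeneration.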

[11] = qHTS Assay for Identification of Small Molecule Agonists for Hypoxia Response Element Signaling Pathway (AID 914; active = well fitted activation curve with a large enough effect in the signal ratio, with a control signal flat, not every such curve was filed as active; the % refers to the signal ratio; note: % of control where 0% means no effect); settings: ME-180 (cervical carcinoma) HRE-bla reporter, beta-lactamase ratio, CoCl2, 17 h; activation: hits give high values
Procedure, shortened: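 AC50 values come from titration-series %Activity, taken as the 460/530nm ratio of CCF4 fluorescence (excitation 405nm). CellSensor HRE-bla ME-180 cells were treated 17 hours at 37 C with compound plus an EC50 level of CoCl2.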

Nc1nc(C(=O)O)c(N=Nc2ccccc2)c(=O)[nH]1
inactive: Potency [1] > 11.4 µM | activity change, negative = inhibition [2] 4.49% | activity change, negative = inhibition [3] -22.9% | activity, negative = inhibition [4] 7.24% | Potency [5] > 46 µM | Potency [6] > 9.22 µM | Potency [7]

O=C(O)CC(CC(=O)O)C(=O)O
inactive: Potency [1] > 11.4 µM | activity change, negative = inhibition [2] -1.11% | activity change, negative = inhibition [3] 8.83% | activity, negative = inhibition [4] 7.1% | Potency [5] > 46 µM | Potency [8] | Potency [7]

CN(C)c1ccc(C(c2ccc(N(C)C)cc2)c2ccc([N+](=O)[O-])cc2)cc1
inactive: Potency [1] > 11.4 µM | activity change, negative = inhibition [2] 5.91% | activity change, negative = inhibition [3] -16.6% | activity, negative = inhibition [4] 14.9% | Potency [5] > 46 µM | Potency [6] > 9.22 µM | Potency [7] | Potency [9]

O=C(O)c1cccc(N=Nc2c(S(=O)(=O)O)ccc3c2C(=O)c2ccccc2C3=O)c1O
inactive: Potency [1] > 11.4 µM | activity change, negative = inhibition [2] 9.86% | activity change, negative = inhibition [3] -3.54% | activity, negative = inhibition [4] -9.02% | Potency [5] > 46 µM | Potency [6] > 9.22 µM | Potency [7]

CC(C)(CCc1nc2ccccc2[nH]1)C(=O)O
inactive: Potency [1] > 11.4 µM | activity change, negative = inhibition [2] -7.34% | activity change, negative = inhibition [3] 6.77% | activity, negative = inhibition [4] 1.19% | Potency [5] > 46 µM | Potency [6] > 9.22 µM | Potency [7] | Potency [10]

COc1ccc2c(c1)[n+]([O-])c(/C(C)=N/NC(N)=S)c(C)[n+]2[O-]
inactive: Potency [1] > 11.4 µM | activity change, negative = inhibition [2] -7.76% | activity change, negative = inhibition [3] 5.82% | activity, negative = inhibition [4] 0.294% | Potency [5] > 46 µM | Potency [8] | Potency [7]

O=C1Nc2ccccc2[C@]1(O)Cc1ccccn1
inactive: Potency [1] > 11.4 µM | activity change, negative = inhibition [2] 1.94% | activity change, negative = inhibition [3] 2.79% | activity, negative = inhibition [4] 12.1% | Potency [5] > 46 µM | Potency [8] | Potency [7] | activation [11] -8.99%
active: Potency [6] 0.26 µM

O=S(=O)(O)c1cc(O)c2c(O)c(N=Nc3cccc4ccccc34)c(S(=O)(=O)O)cc2c1
inactive: Potency [1] > 11.4 µM | activity change, negative = inhibition [2] -2.93% | activity change, negative = inhibition [3] -6.39% | activity, negative = inhibition [4] 4.42% | Potency [5] > 46 µM | Potency [6] > 9.22 µM | Potency [7] | activation [11] -26.6%

CC(C)Cn1cnc2c(SCc3ccccn3)nc(N)nc21
inactive: Potency [1] > 11.4 µM | activity change, negative = inhibition [2] -13.7% | activity change, negative = inhibition [3] 8.93% | activity, negative = inhibition [4] -1.91% | Potency [5] > 46 µM | Potency [6] > 9.22 µM | Potency [8] | Potency [7] | activation [11] 13.1%

NC[C@H]1O[C@@H](n2cnc3c(=O)[nH]c(N)nc32)[C@@H](O)[C@@H]1O
inactive: Potency [1] > 11.4 µM | activity change, negative = inhibition [2] -6.27% | activity change, negative = inhibition [3] 5.35% | activity, negative = inhibition [4] 3.9% | Potency [5] > 46 µM | Potency [6] > 9.22 µM | Potency [8] | Potency [7] | activation [11] 4.86%

C[C@@H]1CCCC(CC(=O)O)(CC(=O)O)C1
inactive: Potency [1] > 11.4 µM | activity change, negative = inhibition [2] -2.04% | activity change, negative = inhibition [3] -0.409% | activity, negative = inhibition [4] 6.41% | Potency [5] > 46 µM | Potency [8] | Potency [7]

O=S(=O)(O)c1ccc(N=Nc2ccc3c(S(=O)(=O)O)cccc3c2O)c2ccccc12
inactive: Potency [1] > 11.4 µM | activity change, negative = inhibition [2] 1.08% | activity change, negative = inhibition [3] 9.05% | activity, negative = inhibition [4] -4.32% | Potency [5] > 46 µM | Potency [6] > 9.22 µM | Potency [7]

OC[C@H](CCc1c[nH]c2ccccc12)c1c[nH]c2ccccc12
inactive: Potency [1] > 11.4 µM | activity change, negative = inhibition [2] -11.6% | activity change, negative = inhibition [3] 29.4% | activity, negative = inhibition [4] -1.35% | Potency [5] > 46 µM | Potency [6] > 9.22 µM | Potency [8] | Potency [7] | activation [11] -29.3%

O=C(O)[C@@H]1CCCN1Cc1ccc2c(c1)OCO2
inactive: Potency [1] > 11.4 µM | activity change, negative = inhibition [2] 2.76% | activity change, negative = inhibition [3] 10.2% | activity, negative = inhibition [4] 0.869% | Potency [5] > 46 µM | Potency [6] > 9.22 µM | Potency [8] | Potency [7] | activation [11] 7.45%

COCCn1c(=O)c(-c2ccc(OC)cc2)nc2cnc(Oc3ccccc3)nc21
inactive: Potency [1] > 11.4 µM | activity change, negative = inhibition [2] -9.38% | activity change, negative = inhibition [3] 12.7% | activity, negative = inhibition [4] 16.5% | Potency [5] > 9.22 µM | Potency [7]

COc1ccc(-n2c(=O)c(-c3cccs3)nc3cnc(Oc4ccccc4)nc32)cc1
inactive: Potency [1] > 11.4 µM | activity change, negative = inhibition [2] -6.68% | activity change, negative = inhibition [3] -26.9% | Potency [5] > 9.22 µM | Potency [6] > 46 µM | Potency [8] | Potency [7]

CN1CCC[C@@H]1c1cccnc1.O=C(O)c1ccccc1O.O=C([OH2+])c1ccccc1O.O=C([OH2+])c1ccccc1O.O=C([OH2+])c1ccccc1O.[Cu]
inactive: Potency [1] > 11.4 µM | activity change, negative = inhibition [2] 0.0867% | activity change, negative = inhibition [3] -1.52% | activity, negative = inhibition [4] 12.5% | Potency [8] | Potency [7]
